The values that follow come from PubChem BioAssay AID1650 (Southern Research Specialized Biocontainment Screening …, 2009).

Each structure is given as a SMILES string. Results with a measured potency or affinity are listed apart. The source made the active and inactive calls. How the calls were made is not given here.

The assay in a line: mammalian cell viability reduction – secondary assay, cytotoxicity control for West Nile virus antiviral project, dose response (AID 1650). The note with it: Mammalian host cell viability, cytotoxicity counter-screen; series mostly up to 10 µM; viability: at the top concentration.
The viability is a per cent measure of how many cells are alive, often set against a control. Turning to `Cc1cc(N2CCCC2)nc2ccc(NC(=S)NCCCN3CCC(C)CC3)cc12`, the “viability” value was 79.8% [at 20 µM] (inactive).

Consider `CCOC(=O)c1c(NC(=O)CN(C)C2CCN(C)CC2)sc(C(=O)Nc2ccccc2)c1C`, for which the “viability” value is 84.1% [at 20 µM] (inactive).

Take `CCN(CC)S(=O)(=O)c1ccc2c(c1)c(=O)c(C(=O)NCCc1ccc(OC)c(OC)c1)cn2C`: the “viability” value was 92.3% [at 20 µM] (inactive).

In the case of `CCN(CC)CCCN1CC(O)=C(c2nc3ccccc3s2)C1=N`, the “viability” value was 81.1% (inactive).

`CCn1cc(C(=O)NCc2ccc3c(c2)OCO3)c(=O)c2cc(F)c(N3CCN(C(=O)c4ccco4)CC3)cc21`: the “viability” value was 79.5% [at 20 µM] (inactive).

As to `CCOC(=O)c1[nH]c2ccccc2c1NC(=O)CC(C)(C)C`, the “viability” value was 83.8% (inactive).

On to `Cc1cccc(/C=C2/Sc3ccc(C(=O)NCCCN4CCOCC4)cc3NC2=O)c1`, for which the “viability” value is 92.8% (inactive).

Regarding `CC1CCCN(CCCNC(=O)c2cc3c(s2)-c2ccccc2OC3)C1` (stereo not given), the “viability” value was 82.8% (inactive).

Consider `Cc1ccc(-c2cc(C(=O)N(C)Cc3cnn(C)c3C)c3cc(Br)ccc3n2)cc1`, for which the “viability” value is 90.5% (inactive).

For `CCN(CC)CCNC(=O)c1ccc(NC(=O)C2CCN(c3ncnc4sc(C)c(C)c34)CC2)cc1`, the “viability” value was 81.7% (inactive).

Take `COc1ccccc1NC(=O)N1CCn2c(nc3ccccc32)C1`: the “viability” value was 92.2% [at 20 µM] (inactive).

With `Cc1cc(C)c(NC(=O)Cn2nnc(C(=O)Nc3ccc(F)cc3F)c2N)c(C)c1`, the “viability” value is 88.5% [at 20 µM] (inactive).

`CCOC(=O)c1c(CN2CCN(CCO)CC2)n(-c2ccccc2)c2cc(Br)c(O)cc12`: the “viability” value is 83.9% (inactive).

For `O=C(CCN1C(=O)/C(=C/c2ccc(F)cc2)SC1=S)NCCc1ccc(O)cc1`, the “viability” value is 70.4% [at 20 µM] (inactive).

As for `COc1ccc(OCC(O)Cn2c(=N)n(Cc3ccccc3)c3ccccc32)cc1` (stereo not given), the “viability” value is 73.8% (inactive).

For the molecule `CN1CCN(c2nc(Nc3cccc(C(F)(F)F)c3)nc(N3CCOCC3)n2)CC1`, the “viability” value was 79.1% (inactive).

Turning to `OC(COc1ccc(CNCCc2ccc(C(F)(F)F)cc2)cc1)CN1CCCCC1` (stereo not given), the “viability” value was 91.1% (inactive).

Turning to `COc1ccc(CCNC(=O)COc2ccc(S(=O)(=O)NCC(C)C)cc2Cl)cc1OC`, the “viability” value is 84.8% (inactive).

Turning to `COC(=O)C1(O)CC(C(C)C)=NN1C(=O)c1ccc(Cl)cc1` (stereo not given), the “viability” value was 95.5% [at 20 µM] (inactive).

As to `COc1ccc(-c2cc(C(=O)c3c(N)n(C)c(=O)n(C)c3=O)c3ccccc3n2)cc1OC`, the “viability” value is 90.8% (inactive).

Consider `Cc1ccc2oc(=O)c3cc(C(=O)NCCCN4CC(C)CC(C)C4)sc3c2c1` (stereo not given), for which the “viability” value was 71.7% [at 20 µM] (inactive).

In the case of `COc1ccc(S(=O)(=O)NC2CCCC2)c(Cl)c1Cl`, the “viability” value is 88.9% (inactive).

Regarding `Cc1ccccc1CN(CC(=O)Nc1cccc([N+](=O)[O-])c1)S(=O)(=O)c1ccc(Cl)cc1`, the “viability” value was 80.2% (inactive).

As to `Cc1ccc(-c2nc3ccccc3n3nnnc23)cc1`, the “viability” value is 77.4% [at 20 µM] (inactive).

As for `CN1CCN(C(=O)CCN2C(=O)/C(=C/c3cccc(Br)c3)SC2=S)CC1`, the “viability” value is 78.5% (inactive).

`N#Cc1c(N)nc2c3c(sc(=N)c2c1N)NC(=O)CC3c1ccccc1Cl` (stereo not given): the “viability” value was 93.5% (inactive).

On to `COc1cc(C(=O)/C=C/c2cccnc2)ccc1O`, for which the “viability” value is 73.2% (inactive).

Take `CC(C)(C)n1nnnc1C(c1ccccc1)N1CCc2ccccc2C1` (stereo not given): the “viability” value is 78.3% [at 20 µM] (inactive).

Take `Cc1cc(N2CCN(C)CC2)nc2ccc(NC(=S)N3CCN(c4ccccn4)CC3)cc12`: the “viability” value was 73.7% (inactive).

For the molecule `CCOC(=O)C(=Cc1ccc(F)cc1)C(=O)OCC`, the “viability” value is 73.7% (inactive).

Take `CCCCCCn1c(SCC(=O)Nc2cc(C)on2)nc2ccccc2c1=O`: the “viability” value is 71.4% (inactive).

Regarding `O=C(CCN1C(=O)/C(=C/c2ccccc2Cl)SC1=S)NCCc1ccc(O)cc1`, the “viability” value was 83.2% (inactive).

On to `Cc1ccc2cc(C#N)c(N3CCCN(C(=S)NCCCN(C)C)CC3)nc2c1`, for which the “viability” value is 79.4% (inactive).

As for `CC1=CC(C)(C)N2C(=O)C3(NCCc4c3[nH]c3ccccc43)c3cc(C)cc1c32` (stereo not given), the “viability” value is 92.3% (inactive).

With `COc1ccc(C2Nc3ccc4ccccc4c3-c3c2c(=O)oc2ccccc32)cc1` (stereo not given), the “viability” value is 77.4% (inactive).

In the case of `CCOc1ccc(-c2cc(C(=O)NCCCN3CCCC3)c3ccccc3n2)cc1`, the “viability” value was 85.1% [at 20 µM] (inactive).

In the case of `CCN(CC)S(=O)(=O)c1ccc(OC)c(NC(=O)c2cccc([N+](=O)[O-])c2C)c1`, the “viability” value was 83% [at 20 µM] (inactive).

As to `C/C(=N\OC(=O)c1ccc(F)cc1)c1nccs1`, the “viability” value is 92.5% [at 20 µM] (inactive).

Regarding `O=C1c2ccccc2C2=Nc3ccccc3SC(c3ccc(Cl)cc3)C12` (stereo not given), the “viability” value is 78.3% [at 20 µM] (inactive).

For the molecule `CC(C)n1cc(CN2CCCC(C(=O)Nc3cccc(-c4cc5ccccc5[nH]4)c3)C2)cn1` (stereo not given), the “viability” value was 85.8% (inactive).
